From PubChem BioAssay come the findings set out here.

Each structure is given as a SMILES string.

System in one test: not listed separately
Briefly: probe aLefty2 binding to arrayed compounds – biochemical, biotinylated probe, 635/667 nm fluorescence, primary screen (AID 1094).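 Also: score merges spot fluorescence near 667 nm with spot signal-to-noise ratio.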 Conditions: small-molecule microarray, higher = more signal.
In the case of `CC(=O)N1CC2(CC2)CC1c1ccccc1` (centres undefined), the composite z-score was 0.0423. Same read-out and setting: the same measure for `CC(C)[Si](C#CCCCC#N)(O[C@H](c1ccccc1)c1cn(Cc2ccccc2)nn1)C(C)C`: -0.119; for `COCCOC(=O)N1C(=O)[C@@]2(c3cc(C#CC4(O)CCCCCC4)ccc31)[C@H](c1ccc(O)cc1)N1[C@H](c3ccccc3)[C@H](c3ccccc3)OC(=O)[C@H]1[C@@H]2C(=O)N1CCN(c2ncccn2)CC1`: -0.0282. Same read-out and setting: the value for `CC1=C2[C@@H](CCc3ccccc3)OB(O)C[C@@H]2[C@@H]2C(=O)N(Cc3ccccc3)C(=O)[C@@H]2C1` was -0.116. Same read-out and setting: the value for `CCOC(=O)C[C@H]1[C@H](OC(=O)Cc2ccc3c(c2)OCO3)[C@@H](NC(=O)C2CCCCC2)c2cc(OCCCO)ccc2N1C(=O)c1ccccc1` was -0.248; that for `COCCCNC(=O)[C@@]1(CCC(=O)OC(C)(C)C)N=C(c2ccc(OCCCO)cc2)O[C@H]1c1ccccc1N=[N+]=[N-]` was 0.644. With `[N-]=[N+]=Nc1ccccc1C[C@]1(C(=O)NCC(O)CO)COC(c2ccc(OCCCO)cc2)=N1` (some centres undefined), the composite z-score was 0.23. On to `CCCC[C@@H](O)C1=C(COC)C[C@H]2C(=O)N(C)C(=O)[C@H]2[C@H]1CO`, for which the composite z-score is -0.353.

Take `CCCCCCc1nc(Cc2cc(OC)c(OC)c(OC)c2)cc2c1[Si](C(C)C)(C(C)C)OC2`: the composite z-score is -0.0985.

The next test concerns Noggin (protein binding on small-molecule microarray). Briefly: small molecules binding Noggin protein – biochemical, 635/667 nm fluorescence, primary screen (AID 1095).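 Also: score merges 667 nm feature fluorescence with signal to noise over triplicate slides.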 Conditions: 635 nm fluorescence, higher = more signal.
Regarding `N#Cc1ccc(NN2C(C(O)c3ccc(Br)cc3)C=CC3C(=O)N(c4ccccc4)C(=O)C32)cc1` (centres undefined), the composite z-score is -0.146. Still for that read-out and setting: the value for `CC1CC/C=C\[C@H]2OC34C=CCN(c5ccc(Cl)cc5)C(=O)[C@H]3N(C(C)CO)C(=O)[C@]4(C)C2C(=O)O1` (some centres undefined) was -0.603.

Turning to `CO[C@H]1O[C@H](CO)[C@@H](OC(=O)Nc2ccc(Br)cc2)[C@@H]2OC(=O)[C@@H](Cc3ccccc3)C/C=C/C[C@H](Cc3ccccc3)C(=O)O[C@@H]12`, the composite z-score was 0.202. Same read-out and setting: the same measure for `CCOC(=O)C[C@H]1[C@H](OC(=O)c2cc3ccccc3oc2=O)[C@@H](NC(=O)c2ccccc2)c2cc(OCCCO)ccc2N1C(=O)c1ccccc1`: 0.992; for `O=C1OCCC=C[C@H]2OC34C=CCN(c5ccc6ccccc6c5)C(=O)[C@H]3N(CCCO)C(=O)[C@@H]4C12` (some centres undefined): -2.16.

In the case of `O=C1C2C=CC(C(O)C3CC=CCC3)N(Nc3ccccc3)C2C(=O)N1c1ccccc1` (centres undefined), the composite z-score is -0.146. As for `Cc1ccc(S[C@]2(C(=O)NC(C)C)CC(=O)N(Cc3cc(C(F)(F)F)cc(C(F)(F)F)c3)[C@@H]2c2ccc(CO)cc2)cc1`, the composite z-score is -1.27. Same read-out and setting: the same measure for `CCOC(=O)C[C@H]1[C@H](OC(=O)c2ccccc2-c2ccccc2)[C@@H](NC(=O)c2ccc3ccccc3n2)c2cc(OCCCO)ccc2N1C(=O)Cc1ccc(OC)cc1`: 0.287; for `CC(C)c1ccc(NN2C(C(O)c3ccc(C#N)cc3)C=CC3C(=O)N(c4ccccc4)C(=O)C32)cc1` (centres undefined): -0.144; for `CCC#CCN(Cc1ccccc1Br)[C@H](/C=C/C1CC1)[C@@H](O)Cc1ccccc1`: -0.679.

Compound `C=C[C@@H](OC)[C@H](OC(=O)Nc1ccc(OC)cc1)c1ccc(O)c(F)c1` showed a composite z-score of 0.638.

As for `C=CCC(OC(C)=O)[C@@H]1[C@@H](N(Cc2ccc(-c3cccc(C(F)(F)F)c3)o2)C(=O)c2ccc(-c3ccccc3)cc2)c2cc(OCCCO)ccc2N1C(=O)Cc1ccc2ccccc2c1` (some centres undefined), the composite z-score was -0.214. On the same count and under the same terms, the value for `CCOC(=O)C1=C[C@@H](c2ccccc2)N(S(=O)(=O)c2ccc(C)cc2)[C@H]1c1ccc(OC)cc1` was 0.221; that for `CS(=O)(=O)CCOC(=O)C1=CC(CCCO)=CC(c2ccc(CN3CCCC3)cc2)N(Cc2sc3ccccc3c2Cl)C=C1C(=O)OCCS(C)(=O)=O` (centres undefined) was 0.563; that for `CCOC(=O)C[C@H]1[C@H](OC(=O)Cc2ccc3c(c2)OCO3)[C@@H](NC(=O)c2ccc3ccccc3n2)c2cc(OCCCO)ccc2N1C(=O)c1ccc2ccccc2n1` was 0.719. `C=CCC(OC(C)=O)[C@@H]1[C@@H](N(Cc2ccc(-c3ccccc3)cc2)C(=O)c2ccc(-c3ccccc3)cc2)c2cc(OCCCO)ccc2N1C(=O)c1ccc2ccccc2c1` (some centres undefined): the composite z-score turned out to be 0.479. For `Cc1ccc(NN2C(C(O)c3c(F)cccc3Cl)C=CC3C(=O)N(C4CCCCC4)C(=O)C32)cc1` (centres undefined), the composite z-score was -0.203. As for `CN(C)C(=O)[C@]1(Cc2ccccc2CN=[N+]=[N-])N=C(c2ccc(OCCCO)cc2)O[C@@H]1c1ccccc1`, the composite z-score stood at 0.104.

In turn, `Cc1ccc(S[C@]2(C(=O)O)CC(=O)N(C3CCCCC3)[C@@H]2c2ccc(CO)cc2I)cc1` yielded a composite z-score of -0.0104. Still for that read-out and setting: the same measure for `CCOC(=O)C[C@H]1[C@H](OC(=O)c2cc3ccccc3oc2=O)[C@@H](NC(=O)CC(C)C)c2cc(OCCCO)ccc2N1C(=O)c1ccc2ccccc2n1`: 0.746.
